Sampled rows, rich in hits. Any-hit rate of the full collection: about 18%.
DT40 TDP1 CPT = DT40-hTDP1 cell growth loss with CPT. Potency, µM (titrated, usually from 46.2 µM), without a hit: at the highest dose activity change, negative = growth inhibition, actives largely listed as inhibitors. chicken DT40 Tdp1-/-;hTDP1 cells + 20 nM CPT, ATP luminescence, 48 h. AID 686979. 12% of 420,000 active; also: potency is read from the fitted curve at half-maximal effect; % is scaled to controls: 0 for no effect and ±100 for the full control effect; nearly all actives have a fitted effect of over 55% in size
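Chicken DT40 Tdp1-/- cells complemented with human TDP1, 400 cells/well, exposed to compounds plus 20 nM camptothecin for at least 48 h at 37 C; viability read as ATP content by CellTiter-Glo luminescence.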
TDP1 cell noCPT = qHTS for Inhibitors of human tyrosyl-DNA phosphodiesterase 1 (TDP1): qHTS in cells in absence of CPT; DT40 Tdp1-/- hTDP1 cells, no CPT, ATP luminescence, 48 h; Potency, µM (highest dose often 46.2 µM), for the others: at the top dose activity change, negative = growth inhibition, hits mostly inhibitors; 15% of 420,000 active; AID 686978, 2013; also: potency is read from the fitted curve at half-maximal effect; % is scaled to controls: 0 for no effect and ±100 for the full control effect; nearly all actives have a fitted effect of over 55% in size
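Growth kinetics read by CellTiter-Glo luminescence after ≥48 hr at 37 °C. Cells: DT40 Tdp1-/- stably carrying human TDP1, 400 per well, compound exposure in the absence of CPT (DMSO vehicle).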
HepG2 tox = HepG2 cytotoxicity, counter-screen for TGF-b inhibitors; HepG2 CAGA-GFP viability, ATP luminescence, 18 h; Potency, µM (highest dose often 46.1 µM), for the others: at the top dose activity change, negative = cytotoxicity, usual class: cytotoxic; 0.76% of 410,000 active; AID 588856; also: potency is read from the fitted curve at half-maximal effect
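HepG2 CAGA-GFP cells (1000/well, DMEM with 1% FBS) received compound, then TGF-beta at 500 pg/mL final, and were incubated 18 hours at 37 degrees C. Viability was read by CellTiter-Glo luminescence. Media-only wells were set as complete cell-killing and DMSO as no toxicity.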
TDP1 inh = inhibitors of human tyrosyl-DNA phosphodiesterase TDP1 | Q9NUW8 | recombinant TDP1, AlphaScreen DNA substrate cleavage | Potency, µM (doses to about 130 µM), inactives show at the highest dose activity change, negative = inhibition, actives largely listed as inhibitors | 0.28% of 350,000 active; also: potency is read from the fitted curve at half-maximal effect; % is scaled to controls: 0 for no effect and ±100 for the full control effect; nearly all actives have a fitted effect of over 40% in size
Target sequence (Q9NUW8 whole entry, looked up): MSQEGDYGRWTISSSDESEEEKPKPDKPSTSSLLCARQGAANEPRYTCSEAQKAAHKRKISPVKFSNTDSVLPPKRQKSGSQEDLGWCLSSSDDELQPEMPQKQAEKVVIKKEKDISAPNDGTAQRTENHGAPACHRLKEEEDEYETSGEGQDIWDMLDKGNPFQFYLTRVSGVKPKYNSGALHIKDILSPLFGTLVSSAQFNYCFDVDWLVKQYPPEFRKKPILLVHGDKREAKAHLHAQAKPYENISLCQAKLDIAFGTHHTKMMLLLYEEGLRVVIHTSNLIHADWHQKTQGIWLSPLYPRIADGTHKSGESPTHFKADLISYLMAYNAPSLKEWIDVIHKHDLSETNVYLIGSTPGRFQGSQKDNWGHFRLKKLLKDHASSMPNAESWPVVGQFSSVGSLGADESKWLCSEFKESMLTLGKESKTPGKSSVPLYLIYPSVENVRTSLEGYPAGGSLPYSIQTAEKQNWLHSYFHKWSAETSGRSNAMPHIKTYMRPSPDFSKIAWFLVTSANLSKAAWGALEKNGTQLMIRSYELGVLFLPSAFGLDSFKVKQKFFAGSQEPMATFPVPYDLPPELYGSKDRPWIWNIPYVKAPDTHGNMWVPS
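Tdp1 1 nM final; 15 min RT w/ cpd; substrate 15 nM, 5 min; beads 10 ug/ml, 10 min; AlphaScreen read. Neg ctrl: no enzyme.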
IL-1B inflam inh = blocks inflammasome-driven IL-1 beta release; AID 743279; 4.7% of 360,000 active; THP-1 LPS/ATP IL-1B secretion, AlphaLISA, 16 h; active compounds read low; activity change, % at 57.5 µM; in the data active = activity change below about -50%; inconclusive = mostly about -30% to -49%; also: % is scaled to controls: 0 for no effect and ±100 for the full control effect
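Secreted IL-1B measured by AlphaLISA bead assay after 16 h compound exposure of THP-1 cells; compounds (final up to 57.5 uM) added 1 h before LPS (250 ng/mL) and ATP (1.25 mM) stimulation; lower signal means less secretion.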
TGFb inhibitor = TGF-b pathway inhibition; AID 588855; Potency, µM (highest dose often 46.1 µM), without a hit: at the top dose activity, negative = inhibition, hits mostly inhibitors; 1.2% of 410,000 active; HepG2 CAGA-GFP TGF-b/SMAD3 reporter, GFP fluorescence, 18 h; TGF-beta stimulated, 500 pg/mL final; also: potency is read from the fitted curve at half-maximal effect; % is scaled to controls: 0 for no effect and ±100 for the full control effect; nearly all actives have a fitted effect of over 65% in size
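HEPG2 CAGA-GFP cells (1000/well, DMEM with 1% FBS) were pre-incubated 2 h at 37 degrees C, given compound by pin tool, then stimulated with TGF-beta at 500 pg/mL final for 18 h before per-cell GFP fluorescence imaging.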
The depositor's hits bear a star; ? = inconclusive; / = not tested or not shown; [ ] = another dose, or the depositor's remark. Unless noted, calls follow the shape of the dose curve; as a rule, active = well fitted curve in the direction sought with a large enough effect; inconclusive = small, poorly fitted or top-dose-only effect, or another doubt; inactive = no such curve, though single readings can be large; an effect the other way counts as inactive or inconclusive.

SMILES | DT40 TDP1 CPT | TDP1 cell noCPT | HepG2 tox | TDP1 inh | IL-1B inflam inh | TGFb inhibitor
O=C(Nc1cccc(-n2cnnn2)c1)C1CCCN(C(=O)Cc2cccc(Cl)c2)C1 (configuration not stated) | ? | ? | -3% | / | -22 | 1%
Cc1ccc(S(=O)(=O)c2c(C)cc(C)nc2Oc2cccc(C)c2C)cc1 | ? | 18µM* | 5% | 4% | -8 | 9%
CN1C(=O)C(C)(C)c2cc(S(=O)(=O)NCC3CCC(C(=O)NCc4ccccc4)CC3)ccc21 (configuration not stated) | ? | 16µM* | -25% | / | -11 | 1%
Cc1ccc(NC2(c3nnnn3-c3c(C)cccc3C)CCCCC2)cc1 | ? | 23µM* | -24% | 8% | -5 | ?
Oc1ccc(Nc2nc(-c3cccnc3)cs2)cc1 | 21µM* | 23µM* | -13% | / | ? | -14%
CCn1c(C)nc2cc(C(=O)N/N=C/c3ccc(O)c(O)c3O)ccc21 | 26µM* | ? | -16% | -3% | 24 | -14%
CC(C)c1cccc2nc3c(c(C(C)(C)C)c12)Cn1c-3cccc1=O | / | / | / | 8% | / | /
COc1cc([N+](=O)[O-])cc(/C=N/NC(=O)C(C)Nc2cccc3ccccc23)c1O (configuration not stated) | 16µM* | ? | -45% | 9% | 55 | ?
CCOc1ccc(NC(=O)c2ccc(NC(=O)c3ccc(NC(N)=O)cc3)cc2)cc1 | -4% | -3% | -2% | 56µM* | 0 | 0%
CCCCCOc1ccc(CSc2n[nH]c(C)n2)cc1 | ? | ? | -35% | -11% | 5 | -4%
CC(C)c1nnc(NC(=O)C2CCN(C(=O)Nc3ccc(Cl)cc3)CC2)s1 | -18% | -21% | -8% | -6% | -5 | -6%
Cc1ccc(S(=O)(=O)N2CCN(C(=O)c3ccc(N4CCCCC4)c([N+](=O)[O-])c3)CC2)cc1 | ? | -17% | -6% | 5%[56.1 µM] | -62* | 0%
COc1ccc(Cl)c(Cn2cnc3c(cnn3C(C)(C)C)c2=O)c1F | / | / | 1% | / | / | 1%
Cn1cccc1CC(=O)NNC(=O)Nc1ccccc1F | -5% | 3% | 2% | 3% | 5 | 5%
O=C(CC1C(=O)NCCN1Cc1cccc(F)c1)NCCCCCN1CCOCC1 (configuration not stated) | 0% | -5% | 0% | 4% | -7 | 4%
Fc1ccc(N2CCN(Cc3ccc4c(c3)CN(Cc3cccn3-c3ncccn3)CCO4)CC2)cc1 | 3%[9.04 µM] | ? | / | / | / | /
O=C1c2c(-c3ccc(Br)cc3)noc2CCN1Cc1cn(Cc2cccnc2)nn1 | ? | ? | / | / | 52 | /
COc1ccc(C(=O)NCCc2csc(-c3ccc(Cl)cc3)n2)c(OC)c1 | ? | 23µM* | -35% | 1% | / | ?
CCCNC(=O)COC(=O)c1cccnc1Nc1ccccc1F | -27% | 16µM* | -15% | 8% | -9 | -16%
COc1ccc(C2CC(c3cccc([N+](=O)[O-])c3)=NN2/C(C)=C/C(C)=O)cc1 (configuration not stated) | 16µM* | ? | -24% | / | 1 | 1%
Fc1ccc(Sc2ccccc2CNC2=NCCN2)cc1 | 12µM* | 18µM* | -4% | 5% | ? | ?
CNC(=O)C1Cc2c(-c3cccc(F)c3)ccnc2O1 (configuration not stated) | -11% | 4% | -12% | / | 17 | 11%
O=C1c2ccccc2NC(c2ccccc2O)N1Cc1ccco1 (configuration not stated) | ? | 16µM* | 5% | 4% | / | -8%
CCCCn1cc(S(=O)(=O)c2ccc(OC)cc2)c(=O)c2cc(CC)ccc21 | ? | ? | -20% | -1% | / | -9%
Fc1c(F)c(C(F)(F)F)c(F)c(F)c1N/N=C\c1cccs1 | 16µM* | 18µM* | -68% | -1% | -74* | ?
SMILES | DT40 TDP1 CPT | TDP1 cell noCPT | HepG2 tox | TDP1 inh | IL-1B inflam inh | TGFb inhibitor
COc1ccc(NC(=O)c2oc3ccccc3c2NC(=O)COc2ccc(C(C)C)cc2)c(OC)c1 | 28% | -18% | -10% | -4% | / | -10%
N#Cc1c(NC(=O)c2cc(-n3cnnc3)ccc2Cl)sc2c1CCCC2 | 21µM* | 13µM* | -34% | 6% | -14 | -7%
COc1ccc(N=c2oc3cc(O)ccc3cc2C(=O)Nc2ccccn2)cc1OC | 1.5µM* | 2.1µM* | 14% | 0% | -28 | 25%
O=C(COC(=O)c1ccc(Br)o1)Nc1cccc(S(=O)(=O)N2CCCCC2)c1 | -3% | -15% | -2% | 2% | -6 | 0%
Cc1ccc(Cn2ccsc2=NC(=O)COC(=O)C(C)C)cc1 | 15µM* | 8.2µM* | -5% | 5% | -10 | -23%
CCCC1=Nc2cc(C(=O)NCc3ccc(OC)cc3)ccc2Sc2ccc(C)cc21 | 15µM* | 9.2µM* | -1% | 0%[12.3 µM] | / | -9%
COc1ccccc1N1CCN(S(=O)(=O)c2c(C)sc3ncn(CC(=O)Nc4ccc(C)cc4Br)c(=O)c23)CC1 | -1% | -5% | 1% | -3% | / | 0%
CCCn1c(SCC(=O)N2c3ccccc3CC2C)n[nH]c1=O (configuration not stated) | 5% | -20% | 3% | 0% | 3 | 25%
CC(C)CC(CSc1ccc(Br)cc1)N1CCN(C)CCC1=O (configuration not stated) | / | / | -20% | 8% | / | -15%
COc1ccc(Cn2c(=O)[nH]c3cc(C(=O)N4CCN(c5ccccc5)CC4)ccc3c2=O)cc1 | -8% | ? | -19% | 12% | 20 | -12%
COc1ccc(S(=O)(=O)N(C)[C@H]2C[C@H]3c4cc(Oc5ccccc5C)ccc4CCN3C(=O)[C@H]2[C@H](C)O)cc1 | 9.2µM* | 6.5µM* | -21% | / | ? | ?

High-throughput results from PubChem.
